# Measurements published in the supplement of paper PMC6555819.
# Columns and labels:
# Experiment in all cases: PBM binding z-score (relative to random genomic background probes); higher = stronger binding; sequences stand for … in GC…GCGATTGACAGCGTAGAATGAAGG
# [1] = test system: FXR:RXRa (NR concentration 270 nM, RXRa partner concentration 90 nM)
# Summary of the method: (§1)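 Random background probes are the reference for binding z-scores. These scores derive from regression-normalized fluorescence on custom Agilent 4×180K protein-binding microarrays incubated 1 h with ligand-free nuclear receptor dimers. Binding was detected with antibodies against each partner (one per run).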
# [2] = test system: LXRa:RXRa (NR concentration 270 nM, RXRa partner concentration 90 nM)
# Summary of the method: as §1
# [3] = test system: LXRa homodimer (NR concentration 270 nM)
# Summary of the method: as §1
# [4] = test system: LXRb:RXRa (NR concentration 270 nM, RXRa partner concentration 90 nM)
# Summary of the method: as §1
# [5] = test system: LXRb homodimer (NR concentration 270 nM)
# Summary of the method: as §1
# [6] = test system: PPARa:RXRa (NR concentration 270 nM, RXRa partner concentration 90 nM)
# Summary of the method: as §1
# [7] = test system: PPARg:RXRa (NR concentration 180 nM, RXRa partner concentration 90 nM)
# Summary of the method: as §1
# [8] = test system: PPARg:RXRa 270nM:90nM, anti-RXR (NR concentration 270 nM, RXRa partner concentration 90 nM)
# Summary of the method: as §1
# [9] = test system: PPARg:RXRa 30nM:10nM, anti-RXR (NR concentration 30 nM, RXRa partner concentration 10 nM)
# Summary of the method: as §1
# [10] = test system: PPARg:RXRa 90nM:30nM, anti-RXR (NR concentration 90 nM, RXRa partner concentration 30 nM)
# Summary of the method: as §1
# [11] = test system: PPARg:RXRa DBDmut IVT, anti-RXR (DBD mutation: RXRa K156A/R161A, NR concentration 270 nM, RXRa partner concentration 90 nM)
# Summary of the method: as §1
# [12] = test system: PPARg:RXRa IVT, anti-PPARg (NR concentration 270 nM, RXRa partner concentration 90 nM)
# Summary of the method: as §1
# [13] = test system: PPARg DBDmut:RXRa IVT, anti-PPARg (DBD mutation: PPARg1 K132A/R137A, NR concentration 270 nM, RXRa partner concentration 90 nM)
# Summary of the method: as §1
# [14] = test system: PPARg DBDmut IVT, anti-PPARg (DBD mutation: PPARg1 K132A/R137A, NR concentration 270 nM)
# Summary of the method: as §1
# [15] = test system: PPARg homodimer (NR concentration 180 nM)
# Summary of the method: as §1
# [16] = test system: PXR:RXRa (NR concentration 270 nM, RXRa partner concentration 90 nM)
# Summary of the method: as §1
# [17] = test system: PXR homodimer (NR concentration 270 nM)
# Summary of the method: as §1
# [18] = test system: RARa:RXR (NR concentration 270 nM, RXRa partner concentration 90 nM)
# Summary of the method: as §1
# [19] = test system: RARa homodimer (NR concentration 270 nM)
# Summary of the method: as §1
# [20] = test system: RARb:RXRa (NR concentration 270 nM, RXRa partner concentration 90 nM)
# Summary of the method: as §1
Sequence,PBM binding z-score [1],PBM binding z-score [2],PBM binding z-score [3],PBM binding z-score [4],PBM binding z-score [5],PBM binding z-score [6],PBM binding z-score [7],PBM binding z-score [8],PBM binding z-score [9],PBM binding z-score [10],PBM binding z-score [11],PBM binding z-score [12],PBM binding z-score [13],PBM binding z-score [14],PBM binding z-score [15],PBM binding z-score [16],PBM binding z-score [17],PBM binding z-score [18],PBM binding z-score [19],PBM binding z-score [20]
TCTCGTAGGACACGAAAGGTCAGAGCTCGACATC,3.08,3.85,2.58,3.39,0.134,3.58,1.24,2.98,2.7,2.81,1.81,1.71,-0.191,0.17,3.44,3.94,0.393,4.37,1.1,4.02
ATACCAAGGTGATCGTGAGGTCGTTGCTACTAAC,1.95,1.3,0.422,1.19,0.0744,1.65,0.201,0.438,-0.28,0.185,0.566,1.52,0.602,0.38,0.741,3.18,1.05,1.91,0.0838,1.5
GCTTGAAGATCAAGGTTAAGAAAGACTAAGCTAA,0.0422,0.502,-0.466,0.434,-0.944,1.44,0.0751,0.707,0.116,0.552,-0.184,-0.042,0.0638,-0.723,-0.0355,0.112,-0.655,0.675,-0.598,0.778
TCTGGTAGGTCAGTTGGTCAGCTAACGAGCTGCC,1.49,1.41,0.0494,1.09,0.418,2.17,1.6,2.93,2.4,2.47,3.49,4.52,-0.0249,-0.0633,1.33,0.675,-0.287,0.778,0.532,3.62
ATCTCTAGGTAAGACTCAGTACAGTGAAGAACGC,0.589,0.377,0.528,0.101,0.88,0.1,0.293,-0.0568,0.341,0.016,1.66,1.18,0.455,1.12,1.13,-0.0434,0.717,0.344,1.32,0.147
AATACAGGGTCACTCGGCCAGAGTAGGTACGAAT,6.58,5.13,1.19,4.06,1.03,5.6,6.87,5.81,2.53,4.66,3.09,5.09,2.08,1.63,2.92,3.49,0.336,4.66,0.723,4.39
CGAACTAGTTCATCCAGGACAGTGAATACATTGA,0.527,0.53,0.205,0.693,-0.0526,0.838,0.619,0.145,0.0881,0.329,1.33,0.831,0.796,0.456,0.323,1.64,2.98,1.06,0.65,1.53
ATCTCAAGGTAACCAAGTTCAGTGAATGCCGAAC,0.76,1.12,0.681,0.656,0.916,0.956,0.372,0.412,0.204,0.378,0.508,1.32,0.386,0.953,0.654,2.82,3,1.14,0.198,1.62
TCTATTATTTGATTAGGGCAACCGAAACAGCGGA,0.94,0.738,1.29,1.08,1.33,1.34,0.291,2.43,4.02,3.25,2.19,1.39,2.04,2.12,2.2,0.756,2.04,1.17,3.39,0.93
ACAGACAGGTGAGTGAAGATAACTCAGCTGGACG,-0.343,-0.53,-0.558,-0.776,-0.749,-0.453,0.887,-0.267,0.137,-0.0703,0.148,0.126,0.243,0.332,-0.119,-0.523,-0.597,-0.226,0.147,0.137
ATATGTAAGTTATCGGGTCATTCAGTTTGCGCAT,2.13,2.33,1.43,2.61,1.02,2.93,1.83,2.22,0.702,1.72,2.89,3.27,1.57,1.8,1.64,3.39,6.97,2.93,1.29,2.05
GCTAGTTGGTCAGTAAAAGGTCGCACACCGGTCG,0.649,1.35,0.422,1.28,-0.0717,2.31,0.999,2.68,0.448,2.08,0.512,1.32,-0.491,-0.677,1.76,2.07,-0.218,2.6,0.227,2.34
GCTGCTGGGTCAACTGATGGTCAGCTAAAGCTCG,3.55,2.07,-0.346,1.83,-0.326,3.89,2.34,2.93,0.519,1.99,3.67,3.45,0.524,-0.337,1.55,1.94,-0.46,2.61,-0.59,3.98
CCGACTGGGGCATGGTTACCATAACGCACAGCCA,-0.978,-0.621,-0.461,-0.438,-1.07,0.0592,1.31,1.11,-0.195,0.273,2.18,2.5,-0.776,-0.933,-0.129,-0.696,-0.585,-0.433,-0.847,0.396
CCAGACAGGTGAGACGGTAACTCAGCCTCGATTA,-0.078,-0.00881,0.268,-0.263,-0.377,0.144,0.367,0.232,-0.249,-0.285,1.25,0.131,0.0493,-0.407,1,-0.403,0.193,-0.309,0.615,0.413
ACCTCTAGGTAAAGATAGTTCAGTGAATGCAAAT,0.216,3.68,0.25,0.57,-0.307,0.0564,0.269,0.318,0.0482,0.178,2.21,1.04,-0.152,0.355,-0.326,0.747,0.128,0.271,-0.309,0.426
CGTCCAAGGTCAGAAAGGTCAGTGAATGCCGAGT,5.85,5,3.05,4.56,0.524,4.94,3.36,4.31,0.967,2.8,1.91,3.14,-0.203,-0.0818,3.94,6.06,10.7,5.92,3.03,5.34
CCTCGGAGGACAGAAGGTCTGAGCTGTCCGCTTT,-0.434,-0.47,-0.775,-1.15,-1.31,-0.68,-0.853,-0.655,-1.15,-1.14,0.154,-0.94,-1.16,-2.11,-0.0745,-0.674,-0.886,-0.544,-0.761,0.519
ATATTTAGGTTACATCCGGGTCATTCAGGCTATG,2.65,4.19,2.61,3.21,1.94,4.28,4.37,4.16,2.28,3.35,6.5,6.04,2.49,3.35,3.88,3.75,3.78,4.29,3.08,2.54
TCTCGGAGGACACGAAGGGTCAGAGCTCGACATC,1.35,1.66,-0.0975,1.19,-1.38,2.06,0.488,1.25,1.85,1.44,1.38,0.541,-0.0647,-1.25,0.446,1.66,-0.67,2.31,-0.314,3.14
CTCGAAAGTTCGGTTGAGGTGAGTATACGGATAA,0.279,0.2,-0.166,0.297,-0.341,0.506,-0.114,0.109,-0.0109,0.125,-0.462,0.288,-0.142,0.0612,0.083,1.14,0.236,1.8,-0.11,1.55
CGTCAAAGTTCAACTCAGGTAACGTAAAGCACGC,7.13,6.43,4.59,4.35,1.99,5.08,4.66,5.43,2.08,4.01,0.639,2.02,0.699,0.924,4.03,5.4,3.74,4.37,1.92,5.15
TAGGCTAGGTCATGGGCCAGTATACCACGCGAAC,4.91,3.13,0.324,2.18,-0.308,4.03,4.36,4.24,1.3,3.18,2,3.61,1.69,-0.653,3.07,1.42,-0.616,2.78,0.534,4.04
TCATATAGCTAAATGCTAGGTGAAAGTCCGATCT,0.567,0.2,-0.0142,0.288,-0.55,0.6,0.313,1.67,2.82,2.07,1.45,0.452,0.679,0.932,0.101,0.31,-0.278,0.514,-0.0788,0.00512
CAAACTAGGTCAAGCTCAAAGTCGGTTTGTGCCA,4.15,2.87,0.38,1.86,0.134,4.98,7.79,7.36,4.77,7.27,8.39,8.97,4.04,1.47,1.52,1.38,-0.401,2.52,0.322,4.33
ACTAGCAGGCCAAGTTCGGGTCACTCAAACAAAG,1.11,1.28,0.378,1.79,-0.339,2.45,0.431,0.794,-0.79,0.197,0.756,1.07,-0.452,-1,1.34,2.55,0.53,3.19,-0.287,2.33
TTATATAGGTAAAGGTGAAAGTCGAACGATATGA,1.14,1.34,0.121,1.2,0.294,4.2,6.76,6.26,4.77,6.33,5.88,6.52,3.04,2.82,2.08,0.997,0.227,1.74,0.54,1.88
GTACCAAGGGGAATAGGTCGTTGATGAGTAGGCG,-0.0504,0.00136,-0.0435,0.269,-0.418,1.3,0.915,1.15,0.0532,0.835,-0.45,0.704,-0.174,-0.377,0.85,0.0913,0.00696,0.389,0.37,0.516
ACAGTCAGGTGAGTGAAGGTAACTCAGCTGGACG,0.264,0.217,-0.578,-0.682,-0.538,-0.317,0.268,0.101,-0.17,-0.277,0.794,0.82,-0.123,-0.515,-0.608,-0.47,-0.728,-0.00233,0.0121,0.775
